Experimental data reported in ChEMBL document CHEMBL4513216, “Probing the Open Global Health Chemical Diversity Library for Multistage-Active Starting Points for Next-Generation Antimalarials” (ACS Infect Dis, 2020).
In all, about 69,000 compounds went through this assay and about 8,600 (12%) showed an effect of 50% or more. The full list was thinned out, with strong results kept by preference.

Test system: Plasmodium berghei
Test: Screen against P. berghei liver stage (PbLuc), transformed with Luciferase, at 10uM
Type: functional, HepG2
Settings: tested at 10 uM

SMILES	INHIBITION [%]
COc1c(CNCc2cccc(CN(C)C)c2)c(C)nn1C	35.3
CCC(=O)NC(C)c1ccccc1C (stereo not given)	10.06
O=C(c1ccccc1O)N1CCN(C(=O)C2CCC2)CC1	-14.3
CC(C)OCC(=O)Nc1ccc(Oc2ccc3c(c2)OCO3)nc1	29.9
Cc1ncc(S(=O)(=O)N(CC(C)C)c2cccc(O)c2)s1	61
Cc1ccc(CN2CC[C@H]3[C@H](CC(Cn4cccn4)N3C)C2)s1 (stereo not given in full)	25.3
Cn1nc(-c2cccc(Cl)c2)c(Br)c1C(=O)O	46.1
CCn1cc(NC(=O)c2cccc(CN3C[C@@H](C)O[C@@H](C)C3)c2)nn1	81.3
CCc1ccc(CN2CCN(c3ncc(Cl)cn3)CC2)nc1	50.1
CCOCC1c2c(ncn2C)CCN1C(=O)c1cscn1 (stereo not given)	60.2
CN1CC[C@H](N(Cc2ccccc2)CC2CC2)C[C@H](O)C1	23.7
Cc1noc(C)c1C(=O)N1CCC(n2cccn2)CC1	19.4
CC(C)N(Cc1ccccn1)S(=O)(=O)N1CCCC1c1ccco1 (stereo not given)	7.515
Cc1cccc(CN2CCc3ncnc(N4CCN(C)CC4)c3CC2)n1	-110
Cc1cnn(CC2CCCCN2C(=O)c2ccc3c(c2)nnn3C)c1 (stereo not given)	-17.8
O=C(NCc1ccoc1)Nc1cc(C(F)(F)F)c[nH]c1=O	-45.5
Cc1cc(CN2CCC(C3Nc4ccccc4S(=O)(=O)N3)CC2)oc1C (stereo not given)	32.8
Cc1ccc(-c2nc(CN3CCN(CCO)CC3)co2)cc1	27.4
Cc1occc1C(=O)N1C[C@@H]2OCCN(C(C)C)[C@@H]2C1	15.9
CNc1cc(-c2cccc(CN)c2)c2cc[nH]c2n1	5.91
CN(c1ccncn1)C1CC2(CCN(C(=O)Cc3cccs3)C2)C1 (stereo not given)	51.5
CCc1ccc(CNC(=O)N2CCN(Cc3cc(C)on3)CC2)s1	7.12

SMILES	INHIBITION [%]
O=C1NC2(CCCN(C(=O)CCn3cncn3)C2)Oc2ccccc21 (stereo not given)	-5.279
CC(C)CCN1CCN(C(=O)c2c[nH]c(=O)[nH]2)CC1	-16.8
O=C(Cc1ccc2c(c1)CCO2)N1CCN(c2nccs2)CC1	9.14
CC(C)C[C@H](NC(=O)Nc1ccc(F)c(Cl)c1)C(=O)O	47.1
COCCc1noc(CN2C(=O)OC[C@@H]2C(C)C)n1	55.9
Cc1ccc(N2CCCC(NCC(=O)Nc3cc(C)nn3C)C2)nn1 (stereo not given)	21
FC(F)(F)c1cccc(CN2CCOC[C@H](Oc3cccnc3)C2)c1	63.8
Cc1cc(C2CCCN2C(=O)NCc2cccnc2OC(C)C)on1 (stereo not given)	29
CCc1n[nH]c(C2CN(CCS(C)(=O)=O)CCO2)n1 (stereo not given)	25.6
NC(=O)N1CCc2cc(C(=O)O)c(-c3ccsc3)nc2CC1	74.8
COc1cc(C)nc(N2CCN(C(=O)c3ccoc3C)CC2)n1	11.9
Cc1c(C(=O)N2CCCC(n3nnc4cc(F)ccc43)C2)cnn1C (stereo not given)	2.71
Cc1ccc(Cl)c(CN2CCN(C)C(C(=O)O)C2)c1F (stereo not given)	-4.52
Cc1cc(CN2CC[C@H]3C(=O)N(c4ccccc4)CCO[C@H]3C2)no1	-33.5
Cc1ccc(F)cc1C(=O)N1CCOCC12CCCC2	69.1
COCCN1C[C@@H](C)[C@@]2(COCCN(C(=O)c3ccncc3)C2)C1	-8.85
COCc1nn(CC2CC2)c2c1CN(Cc1ccco1)CC2	26
CC1CCc2nn(CCNC(=O)Cc3cccs3)c(=O)cc2C1 (stereo not given)	-45.7
CCn1cnnc1C1CCN(C(=O)c2ccc(Cl)cc2OC)CC1	25.1
CN1CCN([C@H]2CCN(C(=O)c3nn(C)cc3Cl)C[C@H]2CCCO)CC1	8.7
CC(C)N(C)Cc1cnc2n1CCN(C(=O)Cc1ccsc1)C2	-13
COc1c(C(=O)NCc2cnn(C)c2C)nnn1Cc1ccccc1	40.8

SMILES	INHIBITION [%]
COCCNC(=O)[C@@]12CCO[C@@H]1CCN(Cc1ccc(OC)cc1)C2	39.2
COc1ccc(NC(=O)Nc2cnc(N3CCN(C)CC3)nc2)cc1Cl	45
Cc1ccsc1C(=O)N1C[C@@H](C(=O)O)[C@H](C(C)C)C1	24.4
Cc1cc(C)nc(Nc2ccc(C3CCCCN3)cn2)n1 (stereo not given)	-0.232
CCc1nc(C2CCCN2C(=O)c2cnns2)no1 (stereo not given)	29.765
Cc1noc(C)c1CC(=O)Nc1ccn(CC(N)=O)n1	37.6
CCC1(CO)CCCN(c2ncccc2C#N)C1 (stereo not given)	5.14
CN1[C@H](Cn2cncn2)C[C@@H]2CN(Cc3ccsc3)CC[C@@H]21	54.8
CSc1ccccc1CN1CCn2nc(CNC(=O)N(C)C)cc2C1	4.97
CC(C)(C)CN1CC(COc2ccccc2)Oc2ccncc2S1(=O)=O (stereo not given)	59.3
CC(C)c1cnc(CN(C)C2CCN(CCn3cc(C#N)cn3)C2)o1 (stereo not given)	-6.44
CNCc1n[nH]c(=O)n1-c1cccc(Cl)c1Cl	25.1
Cc1nc2c(c(NCC(c3cccnc3)N3CCOCC3)n1)CCNC2 (stereo not given)	18.2
O=C(c1cnccn1)N1CCC(F)(F)C2(CCN(c3ccccn3)C2)C1 (stereo not given)	12.1
Cc1nc[nH]c1CN1CCCN(c2nc3ccccc3s2)CC1	76.6
CCOCC(=O)N1CC[C@H]2O[C@@H](C)C[C@H]2C1	5.44
O=C(C1CCOCC1)N1CCC2(CCN(Cc3nccs3)CC2)CC1	18.3
CN1CC(C(=O)NCc2cccnc2OCc2ccccc2)CC1=O (stereo not given)	55.1
O=C(c1ccc(-c2cccc3c2CCNC3)o1)N1CCOCC1	39.1
NC(=O)C(CNC(=O)CCc1ccsc1)Cc1ccc(F)cc1 (stereo not given)	13.1
CCN1CC(Oc2ccc(Cl)cc2)=NC(SCC(=O)c2ccccc2)=N1	55.5
